Test results published in PubChem BioAssay (EPA / NIEHS).
Active and inactive are the calls of the source. Rule for the calls: active = hit-call score of the fitted dose curve at least 0.9, where 1 is the maximum; inactive = score below 0.9.

Legend:
Conditions in all cases: mRNA level, 48 h; actives raise or lower the signal
[1] = read-out: ATP-citrate lyase (ACLY), ACLY (gene 47); test: LTEA_HepaRG_ACLY: Life Technologies and Expression Analysis (LTEA) Assay for ATP-citrate lyase (ACLY) using HepaRG (AID 2283466)
Procedure, shortened: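 ACLY expression changes in human HepaRG liver cells are quantified by qRT-PCR after 48 h exposure to test chemicals (maximum 100 uM, half-log steps). Values are fitted in both directions relative to 0.5% DMSO vehicle.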

[2] = read-out: Peroxisomal acyl-coenzyme A oxidase 1 (ACOX1) gene, ACOX1 (gene 51); test: LTEA_HepaRG_ACOX1: Life Technologies and Expression Analysis (LTEA) Assay for Peroxisomal acyl-coenzyme A oxidase 1 (ACOX1) gene using HepaRG (AID 2283467)
Procedure, shortened: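 Human HepaRG hepatic cultures, 48 h treatment with test chemicals up to 100 uM. ACOX1 expression read by qRT-PCR relative to 0.5% DMSO vehicle.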

[3] = read-out: Alkaline Phosphatase, Placental (ALPP) gene, ALPP (gene 250); test: LTEA_HepaRG_ALPP: Life Technologies and Expression Analysis (LTEA) Assay for Alkaline Phosphatase, Placental (ALPP) gene using HepaRG (AID 2283468)
Procedure, shortened: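 ALPP transcript level, measured by qRT-PCR and normalized to three housekeeping genes (ACTB, GAPDH, POLR2A), after 48 h dosing of differentiated HepaRG in serum-free induction medium. Top concentration 100 uM with half-log dilutions (8 points, 0.5% DMSO, duplicates); bidirectional fitting relative to DMSO.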

[4] = read-out: Bcl-2 (BAD) gene, BAD (gene 572); test: LTEA_HepaRG_BAD: Life Technologies and Expression Analysis (LTEA) Assay for Bcl-2 (BAD) gene using HepaRG (AID 2283469)
Procedure, shortened: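 Activity values reflect up- or down-regulation of BAD mRNA in human HepaRG hepatic cells treated 48 h in serum-free medium, with eight-point half-log dosing capped at 100 uM and 0.5% DMSO vehicle.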

[5] = read-out: adenosine kinase (ADK) gene, ADK (gene 132); test: LTEA_HepaRG_ADK: Life Technologies and Expression Analysis (LTEA) Assay for adenosine kinase (ADK) gene using HepaRG (AID 2283471)
Procedure, shortened: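 ADK expression quantified by qRT-PCR, normalised to three housekeeping genes, after 48 h exposure of HepaRG cells to eight concentrations (top 100 uM, half-log steps, duplicate, 0.5% DMSO). Up- or down-regulation fitted relative to vehicle.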

[6] = read-out: Alpha-fetoprotein (AFP) gene, AFP (gene 174); test: LTEA_HepaRG_AFP: Life Technologies and Expression Analysis (LTEA) Assay for Alpha-fetoprotein (AFP) gene using HepaRG (AID 2283472)
Procedure, shortened: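 qRT-PCR (Fluidigm TaqMan) readout of AFP transcript, normalized to three housekeeping genes, fitted bidirectionally against 0.5% DMSO baseline. HepaRG cells received chemicals for 48 h in serum-free induction medium, top concentration 100 uM, half-log steps.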

BCL2L11 (gene 10018) = test: LTEA_HepaRG_BCL2L11: Life Technologies and Expression Analysis (LTEA) Assay for Bcl-2 (BCL2L11) gene using HepaRG (AID 2283473)
Procedure, shortened: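 BCL2L11 transcript levels are measured by Fluidigm qRT-PCR, normalized to three housekeeping genes. HepaRG cultures were plated 48 h, then treated 48 h with test chemical (top 100 uM, half-log, 0.5% DMSO vehicle); curves were fitted bidirectionally against DMSO.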

[7] = read-out: Apolipoprotein A-V (APOA5) gene, APOA5 (gene 116519); test: LTEA_HepaRG_APOA5: Life Technologies and Expression Analysis (LTEA) Assay for Apolipoprotein A-V (APOA5) gene using HepaRG (AID 2283474)
Procedure, shortened: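 APOA5 transcript levels were quantified by qRT-PCR, normalized to three housekeeping genes, after 48 h chemical treatment of HepaRG cells (8 points, 100 uM maximum, half-log steps, 0.5% DMSO). Curves fitted in both directions against vehicle.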

[8] = read-out: Apoptosis regulator Bcl-2 (Homo sapiens) (UniProt P10415); test: LTEA_HepaRG_BCL2: Life Technologies and Expression Analysis (LTEA) Assay for Bcl-2 gene using HepaRG (AID 2283475);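 note: BCL2 transcript by TaqMan qRT-PCR normalised to ACTB GAPDH and POLR2A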
Procedure, shortened: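 qRT-PCR read-out (Fluidigm TaqMan) of BCL2 transcript, normalised to three housekeeping genes, after 48 h chemical exposure of HepaRG cells; 8-point half-log series, top 100 uM, 0.5% DMSO vehicle. Gain or loss of signal fitted relative to DMSO baseline.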

Caspase-3 (Homo sapiens) = Caspase-3 (Homo sapiens) (UniProt P42574); test: LTEA_HepaRG_CASP3: Life Technologies and Expression Analysis (LTEA) Assay for cysteine-aspartic acid protease (CASP3) using HepaRG (AID 2283477)
Caspase-3 (Homo sapiens), sequence (P42574 whole entry, looked up): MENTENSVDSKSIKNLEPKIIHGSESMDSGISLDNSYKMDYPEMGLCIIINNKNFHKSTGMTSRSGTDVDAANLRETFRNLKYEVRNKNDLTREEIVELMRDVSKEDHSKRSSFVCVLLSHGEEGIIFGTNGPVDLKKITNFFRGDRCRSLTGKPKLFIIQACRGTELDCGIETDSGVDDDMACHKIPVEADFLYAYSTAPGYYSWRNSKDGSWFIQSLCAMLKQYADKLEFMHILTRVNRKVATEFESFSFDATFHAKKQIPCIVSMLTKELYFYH
Procedure, shortened: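 Expression of CASP3 was quantified by TaqMan qRT-PCR against three housekeeping genes (ACTB, GAPDH, POLR2A), bidirectionally versus 0.5% DMSO. HepaRG cultures received compounds in duplicate, top 100 uM with half-log steps, for 48 h in serum-free induction medium.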

[9] = read-out: Cytochrome P450 (CYP24A1), CYP24A1 (gene 1591); test: LTEA_HepaRG_CYP24A1: Life Technologies and Expression Analysis (LTEA) Assay for Cytochrome P450 (CYP24A1) using HepaRG (AID 2283478)
Procedure, shortened: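 mRNA of CYP24A1 quantified by TaqMan qRT-PCR (ACTB/GAPDH/POLR2A normalization) after 48 h chemical exposure of HepaRG cells, top concentration 100 uM, half-log steps, 0.5% DMSO vehicle, duplicates. Curves fitted bidirectionally against DMSO baseline.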

[10] = read-out: cysteine-aspartic acid protease (CASP8), CASP8 (gene 841); test: LTEA_HepaRG_CASP8: Life Technologies and Expression Analysis (LTEA) Assay for cysteine-aspartic acid protease (CASP8) using HepaRG (AID 2283480)
Procedure, shortened: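 Concentration-response in duplicate up to 100 uM (half-log steps, 0.5% DMSO) on differentiated HepaRG cultures for 48 h. Expression change of CASP8 mRNA is determined by TaqMan qRT-PCR with housekeeping-gene normalization.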

[11] = read-out: Cytochrome P450 2C19 (Homo sapiens) (UniProt P33261); test: LTEA_HepaRG_CYP2C19: Life Technologies and Expression Analysis (LTEA) Assay for CYP2C19 using HepaRG (AID 2283482)
Procedure, shortened: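 CYP2C19 transcript levels by qRT-PCR, normalized to three housekeeping genes, in HepaRG cells after 48 h chemical exposure. Eight-point half-log series topping at 100 uM, 0.5% DMSO vehicle. Increases and decreases both fitted against DMSO.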

CYP2C8 (gene 1558) = test: LTEA_HepaRG_CYP2C8: Life Technologies and Expression Analysis (LTEA) Assay for CYP2C8 using HepaRG (AID 2283483)
Procedure, shortened: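 This is a transcriptional endpoint in HepaRG cultures: 48 h exposure, highest concentration 100 uM. CYP2C8 mRNA is quantified by TaqMan qRT-PCR.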

CYP2C9 (gene 1559) = test: LTEA_HepaRG_CYP2C9: Life Technologies and Expression Analysis (LTEA) Assay for CYP2C9 using HepaRG (AID 2283484)
Procedure, shortened: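 Eight-point concentration-response (highest 100 uM, half-log dilutions) in HepaRG cells for 48 h; CYP2C9 expression by qRT-PCR normalized to ACTB, GAPDH, POLR2A. Bidirectional fit, DMSO baseline.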

CYP2E1 (gene 1571) = test: LTEA_HepaRG_CYP2E1: Life Technologies and Expression Analysis (LTEA) Assay for CYP2E1 using HepaRG (AID 2283485)
Procedure, shortened: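 CYP2E1 transcript was measured by TaqMan qRT-PCR in human HepaRG cultures after 48 h chemical exposure (top 100 uM, half-log steps, 0.5% DMSO vehicle). Housekeeping-gene normalization; gain or loss fitted relative to DMSO baseline.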

[12] = read-out: Cytochrome P450 (CYP1A2), CYP1A2 (gene 1544); test: LTEA_HepaRG_CYP1A2: Life Technologies and Expression Analysis (LTEA) Assay for Cytochrome P450 (CYP1A2) using HepaRG (AID 2283479)
Procedure, shortened: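 CYP1A2 transcript measured by TaqMan qRT-PCR against three housekeeping genes after 48-hour chemical exposure of HepaRG cells. Eight-point half-log series topping at 100 uM in 0.5% DMSO, duplicates; gain or loss fitted relative to vehicle.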

[13] = read-out: Cytochrome P450 (CYP2B6), CYP2B6 (gene 1555); test: LTEA_HepaRG_CYP2B6: Life Technologies and Expression Analysis (LTEA) Assay for Cytochrome P450 (CYP2B6) using HepaRG (AID 2283481)
Procedure, shortened: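 CYP2B6 transcript level quantified by qRT-PCR against three housekeeping genes, fitted bidirectionally relative to DMSO. HepaRG cultures received chemicals for 48 h, 8-point half-log series from 100 uM in 0.5% DMSO, duplicate wells, serum-free induction medium.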

[14] = read-out: Bcl-2 (BID) gene, BID (gene 637); test: LTEA_HepaRG_BID: Life Technologies and Expression Analysis (LTEA) Assay for Bcl-2 (BID) gene using HepaRG (AID 2283476)
Procedure, shortened: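 HepaRG, 48 h exposure, 8-pt half-log series, top 100 uM, 0.5% DMSO vehicle, duplicates. Readout: BID mRNA by TaqMan qRT-PCR; housekeeping-normalized; bidirectional curve fit vs DMSO baseline.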

Measured: AC50

Apoptosis regulator Bcl-2 (Homo sapiens), sequence (P10415 whole entry, looked up): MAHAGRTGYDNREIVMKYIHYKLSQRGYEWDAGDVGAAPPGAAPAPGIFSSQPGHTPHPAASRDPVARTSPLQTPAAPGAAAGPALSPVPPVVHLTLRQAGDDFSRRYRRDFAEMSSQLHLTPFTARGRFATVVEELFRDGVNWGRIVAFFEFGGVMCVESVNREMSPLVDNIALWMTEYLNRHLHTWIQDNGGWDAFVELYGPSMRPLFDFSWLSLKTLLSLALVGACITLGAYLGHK
Cytochrome P450 2C19 (Homo sapiens), sequence (P33261 whole entry, looked up): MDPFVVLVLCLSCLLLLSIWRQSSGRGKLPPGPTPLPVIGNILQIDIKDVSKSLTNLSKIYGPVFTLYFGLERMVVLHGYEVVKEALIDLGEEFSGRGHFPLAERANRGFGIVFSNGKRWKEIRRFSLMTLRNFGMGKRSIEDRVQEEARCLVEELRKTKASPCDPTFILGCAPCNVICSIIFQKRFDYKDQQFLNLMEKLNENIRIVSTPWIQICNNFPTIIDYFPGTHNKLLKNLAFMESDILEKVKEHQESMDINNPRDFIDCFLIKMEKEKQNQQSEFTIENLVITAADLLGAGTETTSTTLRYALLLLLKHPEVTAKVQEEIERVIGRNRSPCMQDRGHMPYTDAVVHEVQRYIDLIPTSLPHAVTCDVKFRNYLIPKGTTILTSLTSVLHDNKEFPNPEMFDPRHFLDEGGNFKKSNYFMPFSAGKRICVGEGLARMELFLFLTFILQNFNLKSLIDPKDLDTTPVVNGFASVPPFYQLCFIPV

CCCCC(C#N)(Cn1cncn1)c1ccc(Cl)cc1 (centres undefined)
active: [1] 50 µM | [6] 67 µM | [11] 5.75 µM | CYP2C8 (gene 1558) 12.1 µM | CYP2E1 (gene 1571) 50 µM
not listed: [12] | [13] | [14]
inactive: all other assays above

CN=C=S
not listed: BCL2L11 (gene 10018) | [9] | [12] | [13] | [14]
inactive: all other assays above

CC(C)Oc1cccc(NC(=O)c2ccccc2C(F)(F)F)c1
active: [12] 80 µM | [11] 40.2 µM | CYP2C8 (gene 1558) 50 µM | CYP2E1 (gene 1571) 84.4 µM
not listed: BCL2L11 (gene 10018) | [9] | [13] | [14]
inactive: all other assays above

CCOc1cc(C(C)(C)C)ccc1C1COC(c2c(F)cccc2F)=N1 (centres undefined)
active: [6] 25.7 µM | [13] 8.33 µM | [11] 8.34 µM | CYP2C8 (gene 1558) 7.92 µM | CYP2E1 (gene 1571) 18.7 µM
not listed: BCL2L11 (gene 10018) | [9] | [12] | [14]
inactive: all other assays above

CC1(C)C(C(=O)OC(C#N)c2cccc(Oc3ccccc3)c2)C1(C)C (centres undefined)
active: [12] 39.6 µM | [13] 67.6 µM | [11] 50 µM | CYP2E1 (gene 1571) 9.92 µM
not listed: BCL2L11 (gene 10018) | [9]
inactive: all other assays above

CNC(=O)Oc1cccc2ccccc12
active: [13] 25.6 µM
not listed: BCL2L11 (gene 10018) | [9] | [14]
inactive: all other assays above

CC(C)C1(C)N=C(c2ncccc2C(=O)O)NC1=O (centres undefined)
not listed: BCL2L11 (gene 10018) | [12] | [14]
inactive: all other assays above

Clc1nc(Cl)nc(Nc2ccccc2Cl)n1
active: [11] 10.3 µM | CYP2E1 (gene 1571) 16.7 µM
not listed: BCL2L11 (gene 10018) | [12] | [13]
inactive: all other assays above

CS(=O)(=O)c1ccc(C(=O)C2C(=O)CCCC2=O)c([N+](=O)[O-])c1
active: [12] 18.4 µM
not listed: [9] | [14]
inactive: all other assays above

CC(C)(C)C(=O)C(Oc1ccc(Cl)cc1)n1cncn1 (centres undefined)
active: [1] 66.5 µM | [11] 10.7 µM | CYP2C8 (gene 1558) 15.4 µM | CYP2E1 (gene 1571) 31.1 µM
not listed: BCL2L11 (gene 10018) | [12] | [13]
inactive: all other assays above

CCSC(=O)N1CCCCCC1
not listed: BCL2L11 (gene 10018) | [9] | [13] | [14]
inactive: all other assays above

CC1(C)C(C=C(Cl)Cl)C1C(=O)OC(C#N)c1cccc(Oc2ccccc2)c1 (centres undefined)
active: [13] 9.35 µM | [11] 23.7 µM | CYP2E1 (gene 1571) 50.2 µM
not listed: [9] | [12] | [14]
inactive: all other assays above
